Bioassay records as filed in PubChem.
Hits are enriched below; roughly 6% of the tested compounds scored in any of these assays.
D1 agonist: activates the human D1 dopamine receptor; AID 504660; actives 1% (n = 360,000); activation, % at 2 µM; P21728; HEK293 T-REx D1 cells, calcium flux, agonist mode; in the data active means activation above about 30%; further: 0% is about no effect
Target sequence (P21728 whole entry, looked up): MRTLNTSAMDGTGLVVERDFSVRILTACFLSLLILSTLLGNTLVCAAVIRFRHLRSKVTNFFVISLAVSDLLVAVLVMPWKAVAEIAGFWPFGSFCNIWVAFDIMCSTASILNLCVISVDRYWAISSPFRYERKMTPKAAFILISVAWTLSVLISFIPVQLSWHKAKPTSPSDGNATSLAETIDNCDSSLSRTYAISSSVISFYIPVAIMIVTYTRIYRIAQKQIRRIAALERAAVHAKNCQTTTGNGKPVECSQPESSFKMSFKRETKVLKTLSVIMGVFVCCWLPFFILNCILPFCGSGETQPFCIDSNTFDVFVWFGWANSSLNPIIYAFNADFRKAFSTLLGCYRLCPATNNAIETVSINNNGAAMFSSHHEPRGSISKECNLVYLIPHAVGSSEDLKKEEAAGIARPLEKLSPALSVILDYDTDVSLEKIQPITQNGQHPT
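Tetracycline-induced HEK293 TREx D1 cells, force-coupled to calcium signalling, were dye-loaded with a no-wash calcium kit. Compound was pin-added after a 10 s baseline. Fluorescence was read kinetically at 1 cycle/s for 180 s, with calcium rises flagged as agonism.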
D3 ag: D3 dopamine receptor (human) agonism. P35462. D3R DiscoveRx beta-arrestin cells, luminescence, 90 min. max activation, %. actives 0.58% (n = 410,000); in the data active means max activation above about 30%; further: 0% is about no effect
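Agonist-mode cell screen: cells plated at 1500/well and incubated overnight at 37 °C, then exposed to library compounds for 90 min at 37 °C. Detection reagent was added for 30–60 min at room temperature, and luminescence was read.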
DRD3 antagonist: D3 dopamine receptor (human) antagonism; P35462; D3R cells, DiscoveRx beta-arrestin luminescence, antagonist mode; hits give low values; max response, negative = inhibition, %; actives 2.5% (n = 360,000); AID 652054; in the data active means max response below about -50%; inconclusive means no clear call, values can overlap the other calls; further: on the % scale 0 is the no-effect control and ±100 the full control effect
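Cells expressing the human receptor were seeded at 1500 cells/well, incubated overnight at 37 degrees C in 5% CO2, then exposed to library compounds with dopamine controls for 90 minutes at 37 degrees C before luminescent detection.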
D1 PAM: enhances dopamine response at the human D1 receptor; actives 0.036% (n = 360,000); HEK293 TREx D1 cells, calcium flux, dopamine EC20 potentiation; potentiation, % at 10 µM; AID 504651; in the data active means potentiation above about 30%; further: 0% is about no effect
D1 antagonist: blocks dopamine activation of the human D1 receptor. activity change, negative = inhibition, % at 10 µM. P21728. actives 3.2% (n = 360,000). HEK293 TREx D1 cells, calcium flux, dopamine EC80; hits give low values. AID 504652; in the data active means activity change below about -30%; further: on the % scale 0 is the no-effect control and ±100 the full control effect
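After overnight tetracycline induction at 30 C, force-coupled D1 HEK293 cells took up a no-wash calcium dye at room temperature. Compounds were added and monitored 180 s, and the response to EC80 dopamine was then recorded.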
An asterisk follows results filed as active; ? = inconclusive; · = no result given; ! = a repeat was not active.

SMILES	D1 agonist	D3 ag	DRD3 antagonist	D1 PAM	D1 antagonist
CCOc1ccc(NC(=O)CN(C)C(=O)c2cc(-c3cccs3)nn2-c2ccccc2)cc1OCC	1	-26	?	-4	-57*
c1ccc(CNc2ncnc3nc[nH]c23)cc1	2	9	1	-6	0
COc1cccc(CNC(=O)C2CCN(S(=O)(=O)c3cnc[nH]3)CC2)c1	5	-4	-20	-1	-39*
CCN(CC)S(=O)(=O)c1ccc(N2CCN(S(=O)(=O)c3ccccc3C#N)CC2)nc1	3	-6	-10	-5	-83*
COc1ccc(S(=O)(=O)N(CCN2CCOCC2)Cc2cc(OC)ccc2OC)cc1	0	0	-27	-1	2
O=C(c1cccs1)N1CCc2c([nH]c3ccccc23)C1c1ccc(Cl)cc1 (stereo unspecified)	3	-6	-53*	-11	-12
CC(C(=O)N1CCCCC1)N1C(=O)c2ccccc2C1=O (stereo unspecified)	1	7	19	-2	-5
CCc1ccc(NC(=O)CSc2nc(=O)n(Cc3ccncc3)c3c2CCC3)cc1	0	6	·	-1	·
CN1CCc2c1nc1ccccc1c2N (tested in a mixture with another compound)	2	1	11	-1	-7
CCC(Cn1nnc2ccccc2c1=O)NC(=O)Nc1ccccc1Cl (stereo unspecified)	2	-9	·	1	-5
O=S(=O)(Nc1c(S(=O)(=O)c2ccccc2)c2nc3ccccc3nc2n1C1CCCCC1)c1ccccc1	0	6	-70*	-1	-12
Cc1nc(NCCc2ccc(O)cc2)c2nnn(Cc3ccccc3)c2n1	15	-14	-82*	4	18
COc1cc(NC(=O)CSc2ccc(-c3sc(C)nc3C)nn2)cc(OC)c1	3	4	·	-5	2
COc1ccc(C(=O)NCCCn2ccnc2)cc1	2	1	100	4	3
Cn1c(-c2ccc3ccccc3n2)nc2cnccc21	2	12	-59*	-5	9
Cc1cccc(NS(=O)(=O)c2ccc3[nH]c(=O)ccc3c2)c1C	12	-18	·	-2	1
CCn1c(SCC(=O)Nc2sc3c(c2C#N)CCCC3)nnc1-c1ccco1	5	-5	-72*	-5	-1
COc1ccc(CCN2C(=O)C3C4C=CC(C3C2=O)C2C(=O)N(CCc3ccc(OC)c(OC)c3)C(=O)C42)cc1OC (stereo unspecified)	4	31*	-19	1	-4
COc1ccc(CN2CCC(Cc3ccccc3)CC2)cc1OC	8	-18	?	-1	-15
COc1ccc(/C=N/c2oc(-c3ccccc3)cc2C#N)cc1OC	12	-4	-52*	-4	1
COc1ccc(-c2cc3ccccc3n2CC(O)Cn2nc(C)cc2C)cc1 (stereo unspecified)	5	-14	?	4	15
CCOc1cc(/C=C2/NC(=O)NC2=O)cc([N+](=O)[O-])c1O	1	-20	-86*	4	-3
Cn1c(SCc2ccc(Br)cc2)nc2ccccc2c1=O	14	15	17	2	18
Cc1ccc(S(=O)(=O)c2cn(CC(=O)Nc3ccccc3)c3cc4c(cc3c2=O)OCO4)cc1	2	1	·	3	-8
COc1ccccc1NC(=O)CCN1CCCCCC1	5	-33	-111*	0	-12
SMILES	D1 agonist	D3 ag	DRD3 antagonist	D1 PAM	D1 antagonist
CCCCCCN1C[C@H](n2cc(-c3ccc(F)cc3)nn2)[C@@H](O)C[C@@H]1c1ccc(Cl)cc1	·	6	35	·	·
Cc1ccc(-c2cc(C(=O)Nc3c(C(=O)c4ccc(C)c(F)c4)oc4ccccc34)no2)cc1	2	0	·	1	-5
COc1ccc(CNC(=O)C2CCN(C(=O)N(C)C)CC2)c(OC)c1	0	-8	12	0	-18
O=C(Cn1cc(COc2c(F)c(F)cc(F)c2F)nn1)c1ccc(O)cc1	·	1	-79*	·	·
CN1CCN(S(=O)(=O)c2ccc(NC(=O)Nc3cccc(Cl)c3)cc2)CC1	11	-2	16	-9	-48*
O=C(O)c1ccc(NS(=O)(=O)c2ccc(Cl)c(Cl)c2)cc1O	2	-2	0	-6	-31*
C=CCN1C(=O)/C(=C\C=C2\N(C)c3ccccc3C2(C)C)SC1=S	85*	-7	-20	-8	-1
N/C(=N\N=C/c1ccc(F)cc1)N/N=C\c1ccc(F)cc1	11	4	3	-10	-59*
